# The list is not random: actives were taken first. Their share in the collection is about 5.7%.
# KB-V1 cytotox = kills drug-selected multidrug resistant KB-V1 cells; KB-V1 MDR cells viability, CellTiter-Glo, 72 h; Potency, µM (highest dose often 46.1 µM), hits mostly cytotoxic; 400,000 tested, 3.4% active; AID 1347076; also: potency is read from the fitted curve at half-maximal effect; nearly all actives have a fitted effect of over 60% in size
#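 Cytotoxicity via CellTiter-Glo luminescence after 72 h compound exposure at 37 degrees C. Cells: drug-selected KB-V1 line, DMEM phenol-red free plus 10% FBS. Compounds tested at multiple concentrations; normalized data fitted to concentration-effect curves.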
# Nrf2 inh = Nrf2 pathway inhibition; Potency, µM (doses to about 46 µM), inactives show at the top dose activity change, negative = inhibition, actives largely listed as inhibitors; 360,000 tested, 2.1% active; A549 ARE-Fluc reporter, luciferase luminescence, 18-24 h; AID 504444; also: potency is read from the fitted curve at half-maximal effect; nearly all actives have a fitted effect of over 60% in size
#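 Cells were seeded and rested 2 h, then exposed to compounds for 18-24 h. CellTiter-Fluor was read first as a viability measure. BugLite was added 15 min before the final luminescent read of ARE-luciferase activity in A549 cells.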
# PI4K2A block = blocks human PI4K2A kinase activity; purified PI4K2A, ADP-Glo luminescence, 1 h; active compounds read low; activity change, negative = inhibition, % at 76.9 µM; 420,000 tested, 0.13% active; in the data active = activity change below about -50%; inconclusive = mostly about -30% to -49%;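 also: -100% = wells without enzyme as full effect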
# Target sequence (Q9BTU6 whole entry, looked up): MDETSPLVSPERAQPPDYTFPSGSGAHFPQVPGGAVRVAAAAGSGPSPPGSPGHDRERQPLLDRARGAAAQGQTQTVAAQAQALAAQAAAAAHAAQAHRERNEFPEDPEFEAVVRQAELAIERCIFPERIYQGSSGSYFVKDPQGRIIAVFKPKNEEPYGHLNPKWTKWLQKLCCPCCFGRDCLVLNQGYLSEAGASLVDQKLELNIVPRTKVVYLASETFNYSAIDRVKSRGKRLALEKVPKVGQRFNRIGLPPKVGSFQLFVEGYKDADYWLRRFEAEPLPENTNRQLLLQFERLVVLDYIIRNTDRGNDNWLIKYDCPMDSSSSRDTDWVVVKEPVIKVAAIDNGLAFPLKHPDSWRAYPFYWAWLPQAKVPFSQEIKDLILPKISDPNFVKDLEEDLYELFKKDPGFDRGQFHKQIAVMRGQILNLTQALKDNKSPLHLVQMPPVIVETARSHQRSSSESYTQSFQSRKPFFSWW
#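 PI4K2A activity was measured by ADP-Glo luminescence: enzyme (4 ug/mL stock) and phosphatidylinositol (1.2 mM stock) in Tris pH 7.5/MgCl2/EGTA/Triton X-100 buffer were reacted with ATP (300 microM stock) for one hour at ambient temperature.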
# Giardia kill = kills Giardia lamblia | Giardia lamblia trophozoite viability | AID 540267 | activity change, % at 7.66 µM, hits read low | 340,000 tested, 0.15% active; in the data active = activity change below about -80%; inconclusive = between about -30% and that limit;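 also: parasites exposed to compound for two days anaerobically before the ATP read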
#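 Trophozoites 100 cells/well + cpd; 48 hrs, 37 deg C, anaerobic. ATPLite 1-Step added, 15-30 min RT, luminescence read (ATP-based viability).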
# A549 tox = kills or reduces viability of A549 cells in Nrf2 counter-screen. A549 ARE-Fluc cells, CellTiter-Fluor viability, 18-24 h. Potency, µM (doses to about 46 µM), without a hit: at the top dose activity change, negative = cytotoxicity, usual class: inhibitors. 390,000 tested, 0.16% active. AID 504648; also: potency is read from the fitted curve at half-maximal effect
#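 A549 ARE_Fluc cells in 5% FBS OPTI-MEM were exposed to compounds in concentration-response for 18-24 h at 37 deg C. Viability was read by CellTiter-Fluor fluorescence (Ex 405/Em 525) after 30 min, before the luciferase read.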
# KB-3-1 cytotox = kills parental KB-3-1 adenocarcinoma cells | KB-3-1 viability, CellTiter-Glo ATP luminescence, 72 h | Potency, µM (highest dose often 46.1 µM), most hits filed as cytotoxic | 400,000 tested, 1.4% active | AID 1347075; also: potency is read from the fitted curve at half-maximal effect; nearly all actives have a fitted effect of over 60% in size
#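 Screening of KB-3-1 cells (DMEM, 10% FBS, phenol-red free) ran from lowest to highest compound concentration; after 72 h at 37 °C viability was read luminescently and curves fitted.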
# Active calls of the source: *; i = inactive; u = inconclusive; x = not tested or not shown. Unless noted, calls follow the shape of the dose curve; as a rule, active = well fitted curve in the direction sought with a large enough effect; inconclusive = small, poorly fitted or top-dose-only effect, or another doubt; inactive = no such curve, though single readings can be large; an effect the other way counts as inactive or inconclusive. Unless noted, % is scaled to controls: 0 for no effect and ±100 for the full control effect.
SMILES,KB-V1 cytotox,Nrf2 inh,PI4K2A block,Giardia kill,A549 tox,KB-3-1 cytotox
Cc1cc(C)nc(N2CCCC(C(=O)Nc3cc(F)ccc3C)C2)n1 (stereo not drawn),16.4µM*,-40.7%,0.5,-9.5,0.8%,i
S=c1nc[nH]c2c1ncn2C1CCCO1 (stereo not drawn),u,-4.4%,9.2,5.6,-16.4%,4.11µM*
Cc1ccc(OCC(=O)Nn2c(C)nc3ccccc3c2=O)c(C(C)C)c1,18.4µM*,u,-3.1,-4.5,-6.2%,i
CCOC(=O)c1[nH]c(C)c(C(=O)N(C)Cc2ccccc2)c1C,16.4µM*,-21.9%,6.8,-16.7,-19.7%,i
C=C(C)c1cc2c(s1)c1cnn(Cc3ccccc3F)c(=O)c1n2C,x,u,x,x,0.9%,x
O=C1CN(C(=O)c2ccccc2)C(c2ccccc2)c2cc(F)ccc2N1 (stereo not drawn),i,-3.1%,-3.1,6.8,0.6%,i
COc1ccccc1-c1nnc2sc(-c3cc4ccccc4o3)nn12,u,2.1%,-5.6,7.5,-4.0%,0.517µM*
CCOc1ccc(-c2noc(CCC(=O)O)n2)cc1,i,3.26µM*,-2.4,6.5,5.0%,i
CC(C)(C)c1ccc(OCCNCc2ccccc2)cc1,u,1.9%,-23.9,-7.9,8.3%,i
CCOC(=O)C1CCCN(C(=O)CN2C(=O)/C(=C/c3ccc(OC)cc3)Oc3ccccc32)C1 (stereo not drawn),16.4µM*,u,-3.8,1.7,-0.5%,i
O=C(NC1CC1)c1sc2cc(Cl)ccc2c1Cl,u,u,-0.5,-17.4,-0.3%,i
CCCn1c(SCC(=O)N(C)C2CCS(=O)(=O)C2)nc2sc3c(c2c1=O)CCC3 (stereo not drawn),23.1µM*,0.4%,4.4,6.5,1.6%,i
Cc1cc(C)c(C)c(S(=O)(=O)N2CCC(C(=O)N(C)Cc3nc4ccccc4c(=O)[nH]3)CC2)c1C,23.1µM*,u,-2.0,4.1,-26.3%,i
O=C(NC1CCN(Cc2ccccc2)CC1)c1ccccc1,i,-3.7%,0.9,12.9,0.1%,i
Cc1cccc2c(=O)cc(C)n(CC(=O)N3CCCCC3)c12,16.4µM*,-6.7%,-0.9,33.9,u,i
CC1(C)N=C(SCC(=O)Nc2ccc(Cl)cc2Cl)C(c2ccccc2)=N1,20.6µM*,u,7.2,-0.6,-16.8%,i
O=C1NC(c2ccc(O)cc2)Nc2ccccc21 (stereo not drawn),u,-0.6%,-0.5,-4.1,u,u
O=C(Nc1ccccc1)c1cc([N+](=O)[O-])ccc1Cl,i,8.2%,2.6,-19.6,0.8%,i
COc1ccc(C(CNC(=O)CNC(=O)c2ccccc2Cl)N2CCCC2)cc1 (stereo not drawn),i,6.3%,-2.0,-3.3,-1.4%,i
COc1cc(N=Nc2ccc(Br)cc2)cc(C=O)c1O,14.6µM*,x,-1.8,x,x,u
O=C(/C=C/c1ccco1)NC(=S)Nc1cccc(-c2nc3ccccc3o2)c1,8.2µM*,x,u,-13.0,u,u
Cc1noc(C)c1CSc1nc2ccccc2c(=O)n1-c1ccccc1,5.8µM*,x,5.3,-12.0,u,5.8µM*
C[C@@H](NC(=O)c1[nH]cnc1C(=O)Nc1ccc(Cl)cc1)c1ccccc1,u,5.8µM*,-8.6,-7.0,18.4µM*,u
C(=C\c1ccnc2ccccc12)/c1cccnc1,i,x,x,x,x,i
COc1ccccc1N=c1scc(-c2ccc3c(c2)NC(=O)CO3)n1CC1CCCO1 (stereo not drawn),i,u,-15.1,21.7,-6.9%,i
NC(=S)N/N=C/c1coc2c(ccc3ccccc32)c1=O,5.17µM*,18.2%,2.0,2.6,-2.4%,6.51µM*
COc1ccc(/C=C(/C(=O)c2ccc(Cl)cc2Cl)n2cncn2)cc1,i,-21.8%,-0.8,-1.1,-2.7%,i
O=C(CN1CCCC1)Nc1c2c(nc3ccccc13)N(Cc1ccccc1)CC2,23.1µM*,-9.9%,-3.9,14.0,-12.2%,i
CCOC(=O)C1=C(O)CSC1=Nc1ccc(C)cc1,i,-4.1%,-2.4,3.7,-10.8%,i
CC1=C(C(=O)Nc2cccc(F)c2)C(c2ccsc2)C2=C(CC(C)(C)CC2=O)N1 (stereo not drawn),14.6µM*,16.1%,4.4,-0.5,-9.6%,2.91µM*
